Calls of active or inactive are those of the source. The calls were made as follows: active = hit-call score of the fitted dose curve at least 0.9, where 1 is the maximum; inactive = score below 0.9.
Each compound was assayed against human Phosphatase (PTEN), PTEN (gene 5728) (UniProt P60484) (assay: ERF_TW_ENZ_hPTEN: Eurofins (ERF) Enzymatic LeadHunter Assay for human Phosphatase (PTEN)).
Description: ERF_TW_ENZ_hPTEN is a biochemical, single-readout assay that uses extracted gene-proteins in a cell-free assay. Measurements were taken 1 hour after chemical dosing in a 96-well plate. See PTEN Human Phosphatase Enzymatic Assay, Panlabs.ERF_TW_ENZ_hPTEN is an assay component calculated from the ERF_TW_ENZ_hPTEN assay. It is designed to measure enzyme activity using a type of enzyme reporter as detected by fluorescence intensity with spectrophotometry technology.Data from the assay component ERF_TW_ENZ_hPTEN was analyzed at the assay endpoint, ERF_TW_ENZ_hPTEN, in the positive analysis fitting direction relative to DMSO as the negative control and baseline of activity. Using a type of enzyme reporter, loss-of-signal activity can be used to understand changes in enzymatic activity as they relate to gene PTEN. To generalize the intended target to other relatable targets, this assay endpoint is annotated to the phosphatase intended target family, where the subfamily is dual-specific phosphatase.
Human recombinant phosphatase PTEN expressed in E. coli is used. Test compound and/or vehicle is preincubated with 2 ug/ml enzymedouble dagger for 15 minutes at 37C in modified Tris-HCl buffer pH 8.5. The reaction is initiated by addition of 100 uM DiFMUP for 60 minutes. Determination of the amount of DiFMU formed is read spectrofluorimetrically at 358 nm/450 nm. […]

human Phosphatase (PTEN), PTEN (gene 5728), sequence (P60484 whole entry, looked up): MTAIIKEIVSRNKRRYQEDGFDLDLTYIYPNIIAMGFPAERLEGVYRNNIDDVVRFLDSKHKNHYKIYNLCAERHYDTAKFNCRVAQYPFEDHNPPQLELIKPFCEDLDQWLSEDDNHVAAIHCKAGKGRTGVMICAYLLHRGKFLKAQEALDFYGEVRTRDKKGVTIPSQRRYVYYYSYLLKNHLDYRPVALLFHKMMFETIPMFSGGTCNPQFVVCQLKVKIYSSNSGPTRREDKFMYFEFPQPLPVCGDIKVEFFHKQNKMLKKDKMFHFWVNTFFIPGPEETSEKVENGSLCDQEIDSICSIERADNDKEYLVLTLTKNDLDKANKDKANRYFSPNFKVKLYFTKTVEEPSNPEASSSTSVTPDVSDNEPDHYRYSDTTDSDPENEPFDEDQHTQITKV

| SMILES | AC50 |
| --- | --- |
| O=C(/C=C/c1ccc(O)cc1)CC(=O)/C=C/c1ccc(O)cc1 | 5 µM (active) |
